Shown are actives, neighbours in structure and some others; about 1.6% of the full set was active somewhere.
KCNQ2 pot = enhances the rat KCNQ2 potassium channel | O88943 | CHO-K1 KCNQ2, FluxOR thallium flux fluorescence; active compounds read high | B-score at 10 µM | 0.54% of 310,000 active | AID 2239;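 active = fluorescence ratio B-score at least 3 SD of library B-scores, with initial fluorescence B-score within 3 of them, cut at about 5.3 in these data; same plate scores as AID 2156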;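 note: B-score of peak minus minimum over baseline fluorescence ratio after K+ and Tl+ stimulus; positive B-score means potentiation of KCNQ2 with more thallium influx and brighter signal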
Target sequence (O88943 whole entry, looked up): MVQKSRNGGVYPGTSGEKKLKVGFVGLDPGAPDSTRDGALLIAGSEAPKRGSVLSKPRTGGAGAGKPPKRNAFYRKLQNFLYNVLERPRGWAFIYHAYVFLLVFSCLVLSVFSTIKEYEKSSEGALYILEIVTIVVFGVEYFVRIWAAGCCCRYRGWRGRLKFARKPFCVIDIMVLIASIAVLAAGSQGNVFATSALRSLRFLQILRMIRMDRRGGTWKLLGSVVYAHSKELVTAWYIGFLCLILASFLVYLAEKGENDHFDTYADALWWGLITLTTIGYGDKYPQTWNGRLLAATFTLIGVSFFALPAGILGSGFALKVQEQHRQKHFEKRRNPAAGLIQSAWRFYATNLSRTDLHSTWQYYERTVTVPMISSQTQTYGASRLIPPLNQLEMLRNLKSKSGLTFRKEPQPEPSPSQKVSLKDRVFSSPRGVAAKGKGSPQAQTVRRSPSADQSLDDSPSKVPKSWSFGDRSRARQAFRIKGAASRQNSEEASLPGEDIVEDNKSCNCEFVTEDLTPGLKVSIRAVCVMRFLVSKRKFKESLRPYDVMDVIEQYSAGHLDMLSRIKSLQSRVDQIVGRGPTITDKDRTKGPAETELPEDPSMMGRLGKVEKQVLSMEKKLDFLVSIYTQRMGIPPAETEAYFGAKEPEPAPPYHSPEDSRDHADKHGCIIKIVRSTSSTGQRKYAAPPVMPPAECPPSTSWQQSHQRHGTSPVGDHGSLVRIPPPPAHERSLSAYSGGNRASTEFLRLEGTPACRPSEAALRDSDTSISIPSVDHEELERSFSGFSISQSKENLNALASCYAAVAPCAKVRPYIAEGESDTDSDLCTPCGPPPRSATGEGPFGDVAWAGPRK
KCNQ2 inh = inhibitors of rat KCNQ2 potassium channel; 1.1% of 310,000 active; AID 2156; O88943; B-score at 10 µM; CHO-K1 KCNQ2, FluxOR thallium flux, 20 min; active compounds read low;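 active = fluorescence ratio B-score at most minus 3 library SDs, with starting brightness B-score within 2 library SDs, cut at about -5.5 in these data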
Numbers stand for hits.

How did COc1cc(OC)cc(C(=O)Nc2nc(CC(=O)NCc3ccccc3OC)cs2)c1 do in these assays?
KCNQ2 pot: inactive; KCNQ2 inh: -6.6

What do the screens show for `Cc1ccc(Nc2oc(C)nc2C#N)cc1`?
KCNQ2 pot: inactive; KCNQ2 inh: inactive

What do the screens show for `COc1ccc(-c2nc(C)c(C(C)=O)n2O)cc1`?
KCNQ2 pot: inactive; KCNQ2 inh: inactive

What do the screens show for `O=C(c1ccc(Cl)c(Cl)c1)N(Cc1ccco1)c1ccc(O)cc1`?
KCNQ2 pot: inactive; KCNQ2 inh: -6.39

How did O=C(CSc1nc2ccccc2c(=O)n1CC1CCCCC1)N1CCOCC1 do in these assays?
KCNQ2 inh: inactive

How did Cc1cccc(C(=O)O/N=C(\N)c2ccccn2)c1 do in these assays?
KCNQ2 pot: inactive; KCNQ2 inh: inactive

What do the screens show for `Cc1cccc(C=Nc2ccc3c4c(cccc24)CC3)c1O`?
KCNQ2 inh: inactive

Results for O=C(Nc1cccs1)Nc1ccc(F)cc1F ?
KCNQ2 pot: inactive; KCNQ2 inh: inactive

Results for Cc1ccc2nc(C(F)(F)F)c(C#N)c(N)c2c1 ?
KCNQ2 pot: inactive; KCNQ2 inh: inactive

What do the screens show for `CCCCS(=O)(=O)/C=C\C1C2C=CC(C2)C1S(=O)(=O)CCCC` (centres undefined)?
KCNQ2 inh: inactive

How did Cc1ccc(C)c(N2CCN(c3ncccc3[N+](=O)[O-])CC2)c1 do in these assays?
KCNQ2 pot: inactive; KCNQ2 inh: -6.57

How did Cn1c2ccccc2c2cc(C(=O)NNS(=O)(=O)c3ccc(F)cc3)sc21 do in these assays?
KCNQ2 inh: inactive

What do the screens show for `CC1(C)CC(=O)C2=C(C1)OC(N)=C(C#N)C2c1ccc[nH]1` (centres undefined)?
KCNQ2 pot: inactive; KCNQ2 inh: inactive

What do the screens show for `O=c1cc(CN2CCN(Cc3ccccc3)CC2)c2cc3c(cc2o1)CCC3`?
KCNQ2 pot: inactive; KCNQ2 inh: inactive

How did COc1ccc(NC(=O)C(=O)NNC(=O)C(C)Oc2ccc(Cl)cc2Cl)cc1 (centres undefined) do in these assays?
KCNQ2 pot: 20; KCNQ2 inh: inactive

What do the screens show for `COc1ccc(-n2c(C)cc(/C=C3\SC(=S)N(Cc4ccco4)C3=O)c2C)cc1`?
KCNQ2 inh: inactive

Results for Cn1c2ccccc2c2c(C(=O)NCCCN3CCCC3=O)cn(C3CCCCC3)c(=O)c21 ?
KCNQ2 inh: inactive

What do the screens show for `COC(=O)c1cn(C(=O)c2cc(OC)cc(OC)c2)c2ccccc12`?
KCNQ2 pot: inactive; KCNQ2 inh: -6.34

Results for Cc1ccc(-c2c(C(=O)NCc3ccc(F)cc3)oc(=O)c3ccccc23)cc1 ?
KCNQ2 pot: 9.2; KCNQ2 inh: inactive

What do the screens show for `COc1ccccc1NC(=O)C(C)Sc1nnnn1C` (centres undefined)?
KCNQ2 inh: inactive

How did COC(=O)c1ccccc1NC(=O)c1ccc(COc2ccc(C)c(C)c2)o1 do in these assays?
KCNQ2 pot: inactive; KCNQ2 inh: -6.59

Results for CN1CCN(C(=O)NC2CCCN2S(=O)(=O)c2ccc(Cl)cc2)CC1 (centres undefined) ?
KCNQ2 inh: inactive

What do the screens show for `c1ccc2c(CN3CCCCC3)csc2c1`?
KCNQ2 inh: inactive

How did CN(C)c1nc(N/N=C/c2c[nH]c3ccccc23)nc(N2CCOCC2)n1 do in these assays?
KCNQ2 pot: inactive; KCNQ2 inh: inactive

What do the screens show for `O=C(CCc1ccccc1)n1nc(-c2ccccc2)nc1NCc1ccco1`?
KCNQ2 inh: inactive

How did Clc1ccc(SCc2cc(-c3ccc(Cl)cc3)on2)cc1 do in these assays?
KCNQ2 pot: inactive; KCNQ2 inh: -7.47

What do the screens show for `Cc1cccc(Cc2cnc(N3C(=N)SC(C)C3=O)s2)c1` (centres undefined)?
KCNQ2 pot: 6; KCNQ2 inh: inactive

How did Cc1ccc(C)c(OCC(=O)N/N=C/c2c(C)nn(-c3ccccc3)c2Cl)c1 do in these assays?
KCNQ2 pot: inactive; KCNQ2 inh: -7.4

What do the screens show for `COc1ccc2nc(N3C(=O)CNC3=S)sc2c1`?
KCNQ2 pot: inactive; KCNQ2 inh: inactive

Results for C/C(Cc1ccccc1)=N\NC(=O)c1ccc(F)cc1 ?
KCNQ2 pot: inactive; KCNQ2 inh: inactive

What do the screens show for `Cc1sc2ncnc(N3CCC(C(=O)Nc4ccccc4C(C)(C)C)CC3)c2c1C`?
KCNQ2 inh: inactive

Results for CC(C)(C)N(Cc1ccccc1)C(=O)CCc1ccccc1 ?
KCNQ2 pot: inactive; KCNQ2 inh: -6.58

How did COC(=O)c1ccccc1NC(=O)c1ccc(COc2cc(C)cc(C)c2)o1 do in these assays?
KCNQ2 pot: inactive; KCNQ2 inh: -6.38

What do the screens show for `COc1ccc(C(CNC(=O)c2oc3ccc(F)cc3c2C)N2CCCCC2)cc1` (centres undefined)?
KCNQ2 pot: inactive; KCNQ2 inh: -6.29

Results for CCOc1ccc(S(=O)(=O)n2nnc3ccccc32)cc1C ?
KCNQ2 inh: inactive

Results for CN(C)c1ccc(/C=C2\C(=N)N3N=C(CC(=O)N4CCCC4)SC3=NC2=O)cc1Br ?
KCNQ2 inh: inactive
